# Screening data (PubChem BioAssay)
# HP1b binding inh – HP1-beta chromodomain-methylated histone interaction inhibition. AlphaScreen HP1-beta / biotin-H3K9me3 peptide binding. Potency, µM (titrated, usually from 114 µM), for inactives: at the highest dose activity change, negative = inhibition, most hits filed as inhibitors. 390,000 tested, 0.56% active. AID 540317; further: nearly all actives have a fitted effect of over 70% in size
#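 AlphaScreen: HP1-beta (50 nM) preformed 30 min with biotin-H3(1-18)K9me3 peptide (50 nM) in PBS pH 7.4, 0.01% Tween-20. Compound added for 30 min at RT, then streptavidin donor/nickel chelate acceptor beads (10 ug/mL) for 30 min.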
# VDR inhibitor – inhibitors of human vitamin D receptor | P11473 | VDR-SRC2-3 peptide fluorescence polarization, 2 h | Potency, µM, for inactives: max response, negative = inhibition, hits mostly inhibitors | 400,000 tested, 0.93% active | AID 504847; further: on the % scale 0 is the no-effect control and ±100 the full control effect
#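 Fluorescence polarization assay measuring small-molecule disruption of VDR binding to the coregulator peptide SRC2-3. Compounds were pin-transferred (23 nl) into the reagent mix and incubated 2 h at room temperature before reading.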
# G9a block – inhibitors of human histone lysine methyltransferase G9a; Q96KQ7; G9a H3K9 monomethylation, AlphaScreen, 2 h; Potency, µM (highest dose often 102 µM), for inactives: at the top dose activity, negative = inhibition, usual class: inhibitors; 350,000 tested, 8.8% active; further: on the % scale 0 is the no-effect control and ±100 the full control effect; nearly all actives have a fitted effect of over 75% in size
#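 Methyltransferase reactions run at room temperature for 2 h (20 nM enzyme, 500 nM biotin-H3K9 peptide, 20 uM SAM) after a 15 min compound preincubation; product detected by AlphaScreen beads and anti-H3K9me1 antibody.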
# BAZ2B inh – inhibitors of human BAZ2B bromodomain; AlphaScreen BAZ2B-H3K14Ac peptide displacement; Potency, µM (series often up to 114 µM), without a hit: at the highest dose activity change, negative = inhibition, usual class: inhibitors; 360,000 tested, 4.4% active; AID 504333; further: on the % scale 0 is the no-effect control and ±100 the full control effect; nearly all actives have a fitted effect of over 60% in size
#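 BAZ2B (50 nM) with biotin-H3(5-23)K14Ac peptide (50 nM) in PBS pH 7.4, 0.01% Tween-20, preformed 30 min, then compound 30 min at room temperature; top concentration 110uM. AlphaScreen streptavidin donor/nickel chelate acceptor beads (10 ug/mL final), 20 min dark, signal read.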
# PLK1 PBD inh – inhibitors of human PLK1 polo-box domain binding. 360,000 tested, 2.8% active. AID 720504. Plk1 PBD binding of FITC phosphopeptide, fluorescence polarization. P53350. Potency, µM, for the others: max response, negative = inhibition, usual class: inhibitors; further: series mostly up to about 57 µM; on the % scale 0 is the no-effect control and ±100 the full control effect; nearly all actives have a fitted effect of over 65% in size
# JMJD2A Tudor – inhibitors of human JMJD2A Tudor domain. 390,000 tested, 4.4% active. Potency, µM (series often up to 114 µM), without a hit: top-dose activity change, negative = inhibition, most hits filed as inhibitors. O75164. AlphaScreen JMJD2A-Tudor / H3K4me3 peptide binding; further: on the % scale 0 is the no-effect control and ±100 the full control effect; nearly all actives have a fitted effect of over 50% in size
# The depositor's hits bear a star; ? = inconclusive; nt = no result given; [ ] = remark or other dose. This is a sample that favours compounds with a hit; in the whole collection about 11% have one here. The call rests on the fitted dose curve; in most records, active means well fitted curve in the direction sought with a large enough effect; inconclusive means small, poorly fitted or top-dose-only effect, or another doubt; inactive means no such curve, though single readings can be large; an effect the other way counts as inactive or inconclusive. Potency means the concentration at half of the fitted maximal effect.
SMILES,HP1b binding inh,VDR inhibitor,G9a block,BAZ2B inh,PLK1 PBD inh,JMJD2A Tudor
O=C(CCSc1nc(-c2ccco2)cc(C(F)(F)F)n1)N1CCN(c2ccccn2)CC1,29%,-5%,?,-13%,-4%,-26%
COc1ccc(Cl)cc1NC(=O)CSc1nc(=O)[nH]c2c1CCC2,26%,-20%,8%[59 µM],-8%,nt,-21%
CCO/N=C1\C(=O)N(c2ccccc2)c2ccccc21,-1%,-6%,-7%,-18%,-3%,-17%
COC(=O)c1c(NC(=O)C(C)Oc2ccc(Cl)cc2Cl)sc2c1CCCC2 (stereo not drawn),-1%,?,3.5µM*,0%,nt,3%
COc1cccc(OC)c1C(=O)Nc1ccc(CN2CCCCC2)cc1,30%,6%,6%[59 µM],6%,-10%,-9%
O=C(NCCOc1ccccc1F)c1cccc(S(=O)(=O)N2CCN(c3ccccc3)CC2)c1,13%,1%,40µM*,-15%,-3%,-26%
CC1CC(C)CN(S(=O)(=O)c2cccc(C(=O)N3CCN(c4ccc(F)cc4)CC3)c2)C1 (stereo not drawn),22%,13%,12%[0.501 µM],-10%,-6%,?
Cc1noc(/C=C/N(C)C)c1S(=O)(=O)N1CCCC(C(=O)Nc2ccccc2F)C1 (stereo not drawn),24%,-2%,3%,?,-6%,-11%
O=C1C(c2ccccc2)=NCCN1C(c1ccc(F)cc1)c1nc2ccccc2[nH]1 (stereo not drawn),nt,nt,nt,nt,-1%,nt
O=C(O)c1ccc(/C=N/Nc2ccc(S(=O)(=O)N3CCCC3)cc2[N+](=O)[O-])cc1,-37%,-3%,?,-22%,-11%,?
O=C(Nc1ccccc1C(=O)NC1CCCCC1)c1ccccc1,40%,6%,?,-3%,3%,14%
CCOc1cc(/C=N/NC(=O)c2cccnc2)ccc1OCC(=O)N(C)C,15%,?,-36%,-10%,-7%,-14%
Cc1ccccc1S(=O)(=O)Nc1nc2ccccc2nc1N1CCOCC1,33%,-7%,-42%[12.7 µM],56µM*,-2%,1%
COC(=O)c1[nH]c(C)c(/C(O)=C2\C(=O)C(=O)N(CCN3CCOCC3)C2c2cccs2)c1C (stereo not drawn),12%,-6%,45µM*,-5%,0%,-25%
Cc1ccccc1NC(=O)CSc1nc(-c2cccs2)nc2cc(=O)[nH]n12,6%,-11%,17%[12.7 µM],50µM*,nt,?
CCc1ccccc1NC(=O)c1cc2c(Cl)nc3ccccc3c2s1,51%,-3%,4%[59 µM],1%,nt,2%
CCOC(=O)c1c(-c2cccc([N+](=O)[O-])c2)csc1NC(=O)CCCOc1ccccc1,32%,-2%,-24%,20%,-11%,5%
O=C(NC1CCCCC1)c1ccc2c(c1)N(Cc1ccc(Cl)cc1)C(=O)c1ccccc1S2(=O)=O,32%,-31%,-2%[59 µM],-13%,nt,-3%
CN(C)c1ccc(/C=C2\C(=O)Nc3ccccc32)cc1,nt,?,14µM*,nt,nt,nt
CCN(CC)CCSc1nc2ccccc2c(=S)n1-c1ccccc1,?,1%,?,?,24µM*,50µM*
Clc1ccc(OCCSc2ncccn2)c(Br)c1,130%,1%,463%,251%,-14%,128%
COc1ccc(O)c(/C=N/n2c(-c3ccco3)csc2=Nc2cccnc2)c1,1%,-19%,20%[59 µM],?,-13%,-6%[57.1 µM]
CN(C)c1ccc(S(=O)(=O)NCC(=O)NCCOc2ccccc2F)cc1[N+](=O)[O-],-13%,?,50µM*,-33%,?,-31%
COc1ccc(-n2c(Cc3cccn3C)nnc2SCC(=O)Nc2cccc(OC)c2)cc1,11%,-4%,50µM*,?,-1%,-34%
CC(C)OC(=O)C(C(=O)C(F)(F)F)c1cc(NS(=O)(=O)c2ccc3ccccc3c2)c2ccccc2c1O (stereo not drawn),?,?,32µM*,-36%,?,35µM*
SMILES,HP1b binding inh,VDR inhibitor,G9a block,BAZ2B inh,PLK1 PBD inh,JMJD2A Tudor
O=[N+]([O-])c1ccc2c(c1)[nH]c(=S)n2-c1ccccc1,-11%,-12%,3.2µM*,?,6µM*,?
O=C(c1ccc(-n2c(SCc3cccc(F)c3)nc3ccccc3c2=O)cc1)N1CCOCC1,17%,?,-9%[59 µM],-32%,27µM*,40µM*
CC1Cc2ccccc2N1C(=O)CSc1nnc(-c2ccccc2)c(-c2ccccc2)n1 (stereo not drawn),0%,31%,20%[0.501 µM],?,-6%,-27%
CC(C)c1ccc(S(=O)(=O)N2CCN(CC(=O)Nc3ccccc3C(F)(F)F)CC2)cc1,35%,16%,-25%[59 µM],3%,nt,2%
CCOc1cc(/C=C/C(=O)O)ccc1OCCO,4%,?,8%,-13%,27µM*,35µM*
OC(c1ccccc1)(c1ccccc1)C1CCN(C(=S)NC2CCCC2)CC1,-6%[57 µM],9%,40µM*,-32%,-14%,-22%
COc1ccc(NC(=O)C2CSC3c4ccccc4C(=O)N23)cc1 (stereo not drawn),13%,-2%,28µM*,?,-9%,-19%
N#CC1c2ccccc2C=CN1C(=O)c1ccccc1 (stereo not drawn),14%,-6%,3%,25%,-7%,-19%
C=CCNc1nc(C(=O)OCC(=O)Nc2cccc(SC)c2)cs1,1%,22%,56µM*,79µM*,-6%,?
COc1cc2[nH]c(=S)nc(NCc3ccccn3)c2cc1OC,21%,-11%,50µM*,6%,-18%,-23%
COC(=O)N=Nc1c(O)[nH]c2ccc(Br)cc12,5%,28%,7%,-3%,2%,-25%
O=C(CSc1ccccn1)N/N=C/c1ccccc1[N+](=O)[O-],25%,-7%,-38%[59 µM],-30%,-12%,18%
COc1ccc(CN2CC[C@@H](N3CCOCC3)[C@H](O)C2)cc1F,3%,15%,nt,10%,-13%,-14%
CC1(C)CC(C)(c2ccc(O)cc2O)N(c2ccc3ccccc3c2)C(=S)N1 (stereo not drawn),-33%,14%,?,45µM*,-7%,?
Nc1cccc2cc(S(=O)(=O)O)ccc12,-8%[57 µM],-29%,nt,nt,?,50µM*
COC(=O)c1[nH]c2cc(OC)c(OC)cc2c1/C=N/Nc1ccccc1,30%,6%,35µM*,-10%,8%,-6%
CN(C)c1ccc(C2CC(c3cccc(NS(C)(=O)=O)c3)=NN2C(=O)c2ccccc2)cc1 (stereo not drawn),?,5%,nt,20µM*,-24%,-25%[11.4 µM]
O=S(=O)(Nc1cc(Sc2cccc3cccnc23)c(O)c2ccccc12)c1ccccc1,nt,nt,1.6µM*,?,nt,nt
O=C(COC(=O)CCS(=O)(=O)c1ccccc1)NC(=O)c1ccc(OC(F)F)cc1,28%,-21%,9%,7%,-5%,-3%
C=CCNCCOc1ccccc1-c1ccccc1,46%,15%,-1%[59 µM],6%,-2%,-6%
